Assay results: PubChem BioAssay (NCATS)
Inconclusive results are not listed. A number with no mark means an inactive call. Calls follow the shape of the dose curve; as a rule, active = well fitted inhibition curve with a large enough effect; inconclusive = small, poorly fitted or top-dose-only effect, or effect the other way; inactive = flat fitted curve, though single readings scatter.

Molecular target: ATP-dependent 6-phosphofructokinase (Trypanosoma brucei brucei) (UniProt O15648)
Assay: qHTS Assay to Find Inhibitors of T. brucei phosphofructokinase: hit validation (AID 492961);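 also: luminescence reports ADP formed as PFK phosphorylates fructose-6-phosphate with ATP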
Conditions: T. brucei PFK, ADP-Glo luminescence; series mostly up to 51.4 µM; activity change, negative = inhibition: at the top concentration
In short: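 PFK 1.25 nM, F6P 0.5 mM, ATP 0.1 mM, MgCl2 5 mM, 0.1 M TEA pH 8.0, Tween20 0.01%, BSA 0.1%; 45 min RT. ADP-Glo two-step detection, luminescence. qHTS titration; curve fitting with curve-class categorization.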
% is scaled to controls: 0 for no effect and ±100 for the full control effect.

Sequence of ATP-dependent 6-phosphofructokinase (Trypanosoma brucei brucei) (O15648 whole entry, looked up): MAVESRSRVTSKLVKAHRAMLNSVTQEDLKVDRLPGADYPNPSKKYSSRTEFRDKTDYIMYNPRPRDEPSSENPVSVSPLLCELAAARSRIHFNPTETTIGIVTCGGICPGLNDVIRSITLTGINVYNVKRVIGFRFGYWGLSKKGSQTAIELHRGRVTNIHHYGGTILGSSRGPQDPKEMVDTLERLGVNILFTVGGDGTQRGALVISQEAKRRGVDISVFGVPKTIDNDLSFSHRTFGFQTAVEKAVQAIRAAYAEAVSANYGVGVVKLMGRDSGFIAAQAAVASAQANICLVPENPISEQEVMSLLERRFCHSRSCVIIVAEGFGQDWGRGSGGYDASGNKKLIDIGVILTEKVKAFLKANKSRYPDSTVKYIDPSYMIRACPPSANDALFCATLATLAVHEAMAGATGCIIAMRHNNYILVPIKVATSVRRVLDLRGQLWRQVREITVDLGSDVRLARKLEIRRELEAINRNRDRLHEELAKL

SMILES	activity change, negative = inhibition
OCC(O)CO	-3.81%
C[Se]CC[C@H](N)C(=O)O	-0.346%
CCCc1ccc(C(=O)O)cc1	8.91%
CC(C)Cc1ccc([C@@H](C)C(=O)NS(C)(=O)=O)cc1	-1.81%
[O-][N+](=Nc1ccccc1)c1ccccc1	-3.87%
O=C1c2ccccc2CN2C(=O)c3ccccc3CN12	-4.8%
O=C1[O][Bi][O]c2ccccc21	-13.6%
CCOC(=O)c1cc(-c2ccccc2)nc2ccc(C)cc12	-4.89%
O=C(NNCNNC(=O)c1ccncc1)c1ccncc1	-9.65%
Cc1ccc(S(=O)(=O)NCl)cc1	-8.47%
C(=C\c1ccncc1)/c1ccccc1	-12.5%
CCCCC[C@H](O)/C=C/[C@@H]1[C@H]2C/C(=C/CCCC(=O)O)O[C@H]2C[C@H]1O	9.58%
O=C(O)/C=C/C(=O)Nc1ccc(S(=O)(=O)Nc2nccs2)cc1	-2.56%
F[Si-2](F)(F)(F)(F)F	4.82%
O=C(O)CCCC/C=C(\c1ccccc1)c1cccnc1	11.3%
CCCCCCCCCCCCCC(=O)OCC(COP(=O)([O-])OCC[N+](C)(C)C)OC(=O)CCCCCCCCCCCCC (stereo unspecified)	6.03%
O=P(O)(O)OC[C@H](O)CO	12.2%
COC(=O)CCC[N+](C)(C)C	-7.86%

SMILES	activity change, negative = inhibition
O=C1c2ccccc2C(=O)C1c1ccc(F)cc1	-0.422%
CCC(C(=O)NC(N)=O)c1ccccc1 (stereo unspecified)	4.38%
CC(=O)[O][Al][O]C(C)=O	2.62%
[O]=[Bi][O][Bi]=[O]	8.75%
FC(F)(F)COCC(F)(F)F	2.37%
Cc1ccccn1	6.94%
CCCCCCOC(=O)c1cccnc1	-4.01%
O=C(O)[C@H]1CN(C/C=C/P(=O)(O)O)CCN1	-2.35%
O=C(O)CCC(=O)c1ccc(-c2ccccc2)cc1	5.97% [at 24.3 µM]
CCCCCCCCCCCC(=O)OCC(O)CO (stereo unspecified)	2.38%
CS(=O)(=O)c1ccc([C@@H](O)[C@@H](COC(=O)CN)NC(=O)C(Cl)Cl)cc1	-1.73%
CC1=C(/C=C/C(C)=C/C=C/C(C)=C/C(=O)Oc2c(C)c(C)c3c(c2C)CC[C@@](C)(CCC[C@H](C)CCC[C@H](C)CCCC(C)C)O3)C(C)(C)CCC1	0.793%
COc1ccc(C(=O)CCC(=O)O)c2ccccc12	-0.0405%
CC(=O)Nc1ccc(NC(=S)NC(=O)c2ccc(C(C)(C)C)cc2)cc1	-8.57%
NC(=S)NS(=O)(=O)c1ccc(N)cc1	11.1%
FCOC(C(F)(F)F)C(F)(F)F	-5.94%
FC(F)(F)C(F)(F)C(F)(F)C(F)(F)C(F)(F)F	2.6%
Cc1cc(=O)c(C(=O)N[C@@H](C(=O)N[C@@H]2C(=O)N3C(C(=O)O)=C(CSc4nnnn4C)CS[C@H]23)c2ccc(O)cc2)c[nH]1	-6.54%
